From PubChem BioAssay
Sm TGR inh: blocks Schistosoma mansoni thioredoxin glutathione reductase | AID 485364 | Q962Y6 | purified TGR, DTNB reduction, TNB absorbance 405 nm | 360,000 tested, 3% active | Potency, µM (series often up to 114 µM), inactives show at the top dose activity change, negative = inhibition, most hits filed as inhibitors; also: nearly all actives have a fitted effect of over 60% in size
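First, TGR (20 nM dispensed) and NADPH were mixed with compound. Second, a 15 min room-temperature incubation followed. Third, further NADPH and then DTNB were added to start the reaction. Finally, TNB absorbance was monitored kinetically.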
RE007 growth inh: less growth of the S. pombe RE007 Vpr strain; S. pombe RE007 Vpr strain, BacTiter-Glo ATP luminescence, 24 h; Potency, µM (highest dose often 92.2 µM), for inactives: at the highest dose activity change, negative = less growth, actives largely listed as inhibitors; 360,000 tested, 0.21% active; active = well fitted falling curve with a large enough effect; inconclusive = small, poorly fitted or top-dose-only effect; inactive = no such curve, though single readings can be large or run the other way; also: nearly all actives have a fitted effect of over 50% in size
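Fission yeast RE007 carrying one integrated HIV-1 vpr copy, seeded at OD 0.01 in PMG+AL medium with 23 nL pinned compound. Grown 24 h at 30 degrees; viability read by BacTiter-Glo luminescence after 5 min.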
Tb PYK inh: inhibitors of Trypanosoma brucei pyruvate kinase; Q57TT1; TbPYK enzyme, Kinase-Glo Plus ATP luminescence, 45 min; Potency, µM (titrated, usually from 76.8 µM), for inactives: top-dose activity, negative = inhibition, most hits filed as inhibitors; 410,000 tested, 0.12% active; also: nearly all actives have a fitted effect of over 50% in size
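Readout: single end-point luminescence (Kinase-Glo Plus, 10 min). Reaction conditions were TbPYK/substrate plus 130 uM ADP, 45 min at RT, pH 7.2 TEA buffer. No-enzyme wells served as controls, and data were normalized before concentration-response fitting.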
LmPK inh: LmPK (Leishmania mexicana) enzyme inhibition | purified LmPK, Kinase-Glo ATP luminescence, 1 h | Q27686 | 290,000 tested, 0.37% active | Potency, µM (series often up to 57.5 µM), for inactives: top-dose activity change, negative = inhibition, most hits filed as inhibitors | AID 1721
Target sequence (Q27686 whole entry, looked up): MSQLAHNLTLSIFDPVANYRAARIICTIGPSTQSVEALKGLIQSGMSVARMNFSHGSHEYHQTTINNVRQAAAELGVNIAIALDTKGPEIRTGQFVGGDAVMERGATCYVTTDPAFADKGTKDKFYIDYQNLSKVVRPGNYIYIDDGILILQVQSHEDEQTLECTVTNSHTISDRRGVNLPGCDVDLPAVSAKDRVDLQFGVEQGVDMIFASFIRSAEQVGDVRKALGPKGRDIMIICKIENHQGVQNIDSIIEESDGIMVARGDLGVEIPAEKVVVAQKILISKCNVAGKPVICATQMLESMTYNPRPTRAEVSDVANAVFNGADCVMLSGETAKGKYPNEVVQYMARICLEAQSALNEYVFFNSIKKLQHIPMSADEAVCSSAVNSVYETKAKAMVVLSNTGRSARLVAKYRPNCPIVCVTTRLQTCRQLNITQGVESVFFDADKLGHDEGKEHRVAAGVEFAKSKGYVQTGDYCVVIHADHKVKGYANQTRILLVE
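Pyruvate kinase activity monitored as ATP production (luciferase luminescence). Conditions: 0.1 nM enzyme, 0.5 mM PEP, 0.1 mM ADP, 1 h, RT; normalized against uninhibited and no-enzyme wells.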
AMA1 RON2 block: disrupts binding of P. falciparum AMA1 to RON2; AlphaScreen AMA1-biotinylated RON2 peptide binding; Potency, µM (top dose mostly 58.2 µM), inactives show top-dose activity change, negative = inhibition, most hits filed as inhibitors; 360,000 tested, 0.2% active;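 also: 0% = vehicle wells and -100% = peptide control; nearly all actives have a fitted effect of over 45% in size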
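AMA1 (3D7) with his tag at 25 nM final met compounds first, then biotinylated RON2 peptide at 25 nM; detection used donor plus acceptor beads, 10 µg/mL apiece, read by AlphaScreen after 30 min at room temperature.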
Starred values were filed as active, the others as inactive; ? = inconclusive; · = no result given; [ ] = remark or other dose. In the library only some 3.2% were active in any assay of this set; here they are far more common. Unless noted, calls follow the shape of the dose curve; as a rule, active = well fitted curve in the direction sought with a large enough effect; inconclusive = small, poorly fitted or top-dose-only effect, or another doubt; inactive = no such curve, though single readings can be large; an effect the other way counts as inactive or inconclusive. Unless noted, % is scaled to controls: 0 for no effect and ±100 for the full control effect; potency is read from the fitted curve at half-maximal effect.

SMILES	Sm TGR inh	RE007 growth inh	Tb PYK inh	LmPK inh	AMA1 RON2 block
COc1ccc(N2CCN(C(=O)CCS(=O)(=O)c3ccc(C)cc3)CC2)cc1	25µM*	?	2%	0%	-6%
CC1=C(C(N)=O)C(c2ccc(Br)cc2)n2nc(CCCO)nc2N1 (centres undefined)	2%	5%	-1%	9%	1%
Cn1c2ccccc2c(=O)c2ccc(C#Cc3ccccn3)cc21	32µM*	-10%	-3%	-2%	-14%
COc1cccc(CNC(=O)CCc2c(C)nc3c(c(C)nn3-c3ccc(C)c(C)c3)c2C)c1	-1%	·	-2%	·	·
O=C(NCc1ccco1)C(c1ccccc1)N(Cc1cccnc1)C(=O)Cn1nnc2ccccc21 (centres undefined)	40µM*	25%	1%	-4%	-9%
O=C(O)c1ccc(-n2c(-c3ccc(Br)cc3)n[nH]c2=S)cc1	2%	1%	?	7.1µM*	14%
COc1ccc(CNC(=O)c2cnn3c(C)c(Cc4ccc(F)cc4)c(C)nc23)cc1	-3%	·	1%	·	·
c1ccc(CCN=C2CCCc3c2[nH]c2ccccc32)cc1	56µM*	-7%	1%	5%	-1%
CCOc1ccccc1NC(=O)c1c(NCc2sccc2C)sc2c1CCCCC2	40µM*	·	-24%	·	·
COc1cc(OC)c(NC(=O)CSC2=Nc3ccccc3N=C(c3ccc(F)cc3)C2)cc1Cl	4%	·	-3%	·	·
COc1cccc(-c2nnc(SCc3ccc(C#N)cc3)n2Cc2ccco2)c1	40µM*	15%	-25%	0%	-2%
O=C(Nc1cccc(Cl)c1Cl)c1ccc2c(c1)N(Cc1cccc(Cl)c1)C(=O)c1ccccc1S2(=O)=O	2%	·	0%	·	·
COc1ccc2[nH]cc(C(=O)CN3CC(C)CC(C)C3)c2c1 (centres undefined)	-30%	-1%	2%	1%	6%
Cc1ccc(C)c(N(C)C(=O)CCS(=O)(=O)c2cccc3nonc23)c1	20µM*	-8%	6%	-6%	-14%
O=S1(=O)c2ccccc2N(Cc2ccc(Cl)cc2F)c2ccccc21	-1%	·	-3%	·	·
O=c1/c(=C\c2ccc3c(c2)OCO3)sc2n1CCCN=2	0%	?	-6%	?	-17%
COc1ccccc1N=Cc1c(C)[nH]n(-c2ccc(C)cc2C)c1=O	40µM*	11%	-6%	1%	25%
Cc1ccc(C(=O)n2c(=S)nc3ccccn32)cc1	0%	·	·	14µM*	·
Cc1cccc(N2CCN(C(=O)C3CCN(S(=O)(=O)c4cn(C)cn4)CC3)CC2)c1C	-12%	·	-6%	·	·
CCOc1ccc(C2C(C(=O)/C=C/c3ccco3)=C(O)C(=O)N2CCN2CCOCC2)cc1OC (centres undefined)	5µM*	6%	-13%	7%[11.5 µM]	10%
O=S(=O)(/C(=C/c1ccc(C(F)(F)F)cc1)c1nc2ccccc2[nH]1)c1ccccc1	18µM*	-10%	-11%	-2%	-14%
COc1ccc(CN(CCC#N)C(=S)NC(=O)c2ccccc2)cc1	-5%	16%	?	20µM*	10%
Cc1oc(-c2cccc(Cl)c2)nc1CS(=O)(=O)CC(=O)NC1CCCC1	45µM*	-12%	-1%	2%	18%
O=C(Nc1ccc(N2CCCC2)c(Cl)c1)c1cccnc1	50µM*	4%	0%	-1%	-22%
CCc1ccc(CNC(=O)CN2C(=O)c3cccnc3Oc3ccc(C)cc32)cc1	2%	·	-4%[15.4 µM]	·	·
SMILES	Sm TGR inh	RE007 growth inh	Tb PYK inh	LmPK inh	AMA1 RON2 block
COc1ccccc1NC(=O)N1c2ccccc2Sc2ccccc21	1%	·	-6%	·	·
CCN(CC)CCC[C@H](C)Nc1c2ccc(Cl)cc2nc2ccc(OC)cc12	·	·	-6%	·	·
CCN(CC)CCNC(=O)c1ccc(-c2nc(CS(=O)(=O)c3ccc(C)cc3)c(C)o2)cc1	1%	·	1%	·	·
O=C(CSc1c2c(nc3cc(Cl)ccc13)CCCC2)NCCN1CCOCC1	-5%	-3%	2%	0%	-28%
O=C(Nc1ccc(CSc2ccccc2)cc1)c1ccccc1	-3%	1%	0%	-9%	12%
O=C(Nc1ccc(N2CCCC2)c(Cl)c1)c1ccc([N+](=O)[O-])cc1	-16%	3%	3%	1%	-1%
